Rows were chosen to be rich in hits. Some 5.2% of all compounds tested hit in one or more screens of this group.
VDR inh – blocks the human vitamin D receptor | P11473 | VDR-SRC2-3 peptide fluorescence polarization, 2 h | Potency, µM, for inactives: max response, negative = inhibition, hits mostly inhibitors | 0.93% of 400,000 active | AID 504847
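FP read-out; VDR + SRC2-3 coactivator peptide; 23 nl compound by pintool; 2 h RT incubation; reagents held at 4 deg C, protected from light.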
IDH1 R132H inh – human IDH1 R132H inhibition; IDH1-R132H enzyme, NADPH consumption, diaphorase/resazurin fluorescence; Potency, µM (highest dose often 76.6 µM), without a hit: top-dose activity change, negative = inhibition, actives largely listed as inhibitors; 0.093% of 390,000 active; AID 602179; also: nearly all actives have a fitted effect of over 65% in size
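IDH1-R132H (0.5 ug/mL dispensed) in pH 7.5 Tris buffer was preincubated 30 min with compound, then given a substrate mix of 0.016 mM NADPH and 2 mM alpha-KG for 80 min at room temperature; remaining NADPH was read by diaphorase/resazurin fluorescence.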
Sfp inh – blocks B. subtilis Sfp PPTase activity; 3.5% of 310,000 active; Potency, µM, for inactives: largest response in the series, negative = inhibition, actives largely listed as inhibitors; Biochemical Sfp PPTase activity, qHTS; Q9F4F7;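 also: the enzyme is Sfp with the accession as filed and its product quenches rhodamine fluorescence; 0% = enzyme reaction without inhibitor and -100% = no enzyme wells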
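Compounds were incubated with enzyme (final 15 nM) for 15 min at room temperature before substrate addition started the reaction. Fluorescence at 525 nm excitation, 598 nm emission was recorded immediately and after 30 minutes.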
rTrxR1 inhibitor – rat TrxR1 inhibition. recombinant rTrxR1, NADPH fluorescence consumption, selenite substrate. 1% of 390,000 active. Potency, µM (highest dose often 114 µM), for inactives: at the top dose activity change, negative = inhibition, most hits filed as inhibitors. O89049; also: nearly all actives have a fitted effect of over 65% in size
Target sequence (O89049 whole entry, looked up): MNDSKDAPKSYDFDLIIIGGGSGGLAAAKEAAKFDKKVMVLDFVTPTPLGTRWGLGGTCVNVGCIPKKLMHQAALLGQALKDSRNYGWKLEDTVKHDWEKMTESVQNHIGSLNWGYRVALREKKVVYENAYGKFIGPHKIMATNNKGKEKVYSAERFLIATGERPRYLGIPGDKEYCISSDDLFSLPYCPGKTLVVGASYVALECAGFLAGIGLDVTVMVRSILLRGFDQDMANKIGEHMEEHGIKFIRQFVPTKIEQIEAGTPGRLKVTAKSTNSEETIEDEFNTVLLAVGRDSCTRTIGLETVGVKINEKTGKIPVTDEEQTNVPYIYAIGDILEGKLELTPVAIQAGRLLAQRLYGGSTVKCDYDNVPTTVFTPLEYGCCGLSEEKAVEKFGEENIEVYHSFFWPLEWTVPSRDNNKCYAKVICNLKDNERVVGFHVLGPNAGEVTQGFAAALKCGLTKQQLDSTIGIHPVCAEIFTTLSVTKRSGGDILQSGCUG
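Rat TrxR1 (90 nM in the dispensed reagent) was pre-reduced with 400 uM NADPH for 5 min at room temperature, then incubated with compound for 15 min. After 400 uM selenite was added, NADPH fluorescence (Ex 340/Em 450 nm) was followed for 8 min.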
PLK1 PBD inh – inhibitors of human PLK1 polo-box domain binding. AID 720504. P53350. Plk1 PBD binding of FITC phosphopeptide, fluorescence polarization. 2.8% of 360,000 active. Potency, µM, for inactives: max response, negative = inhibition, usual class: inhibitors; also: series mostly up to about 57 µM; nearly all actives have a fitted effect of over 65% in size
TrxR1 substrate – is turned over as a substrate by rat TrxR1 | purified TrxR1 substrate turnover, NADPH consumption readout | Potency, µM (top dose mostly 114 µM), for inactives: at the top dose activity change, negative = substrate turnover | 0.01% of 390,000 active | O89049; also: nearly all actives have a fitted effect of over 50% in size
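Rat TrxR1, dispensed at 90 nM, was prereduced with 400 uM NADPH (final) for 5 min at ~22 deg C, then incubated with compound 15 min before 400 uM selenite. A first-read NADPH fluorescence drop versus no-compound background flagged substrates.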
TbPYK inh – Trypanosoma brucei pyruvate kinase inhibition, cherry-pick confirmation. Potency, µM (series often up to 76.9 µM), for inactives: at the highest dose activity change, negative = inhibition, usual class: inhibitors. AID 720569. recombinant TbPYK, Kinase-Glo ATP luminescence. 67% of 890 active. shares compounds with PLK1 PBD inh; also: nearly all actives have a fitted effect of over 70% in size
TbPYK orthogonal – orthogonal confirmation of Trypanosoma brucei pyruvate kinase inhibitors; Potency, µM (titrated, usually from 76.9 µM), for inactives: at the top dose activity change, negative = inhibition, usual class: inhibitors; 62% of 890 active; shares compounds with PLK1 PBD inh; recombinant TbPYK, ADP-Glo luminescence, 60 min; also: nearly all actives have a fitted effect of over 75% in size
Numbers without * were called inactive; [ ] = dose if it differs, or a comment. Calls follow the shape of the dose curve; as a rule, active = well fitted curve in the direction sought with a large enough effect; inconclusive = small, poorly fitted or top-dose-only effect, or another doubt; inactive = no such curve, though single readings can be large; an effect the other way counts as inactive or inconclusive. Unless noted, % is scaled to controls: 0 for no effect and ±100 for the full control effect; potency is read from the fitted curve at half-maximal effect.

For CCSc1ncc(Cl)c(C(=O)Nc2ccc(S(=O)(=O)N3CCC(C)CC3)cc2)n1 the results were VDR inh 5%, IDH1 R132H inh 10%, rTrxR1 inhibitor 21% and TrxR1 substrate -3%.
COc1cc(C=C2C(=O)C=CC2=O)ccc1O was read as PLK1 PBD inh 5.3µM*, TbPYK inh 1.1µM* and TbPYK orthogonal 1.1µM*.
C=CCCN(C(C)C(=O)OC)S(=O)(=O)c1ccccc1Br (stereo not drawn) was read as VDR inh -25%, Sfp inh 7%, rTrxR1 inhibitor -4% and TrxR1 substrate -6%.
`O=C1C=CC(=O)N1c1ccc(OC(F)F)cc1` gave VDR inh 16µM*, IDH1 R132H inh 7%, Sfp inh inconclusive, rTrxR1 inhibitor 1.1µM*, PLK1 PBD inh 3.4µM*, TrxR1 substrate 8%, TbPYK inh -13% and TbPYK orthogonal -8%.
N#C/C(=C\c1ccc(N2CCOCC2)cc1)c1ccccc1 was read as VDR inh 12%, IDH1 R132H inh 15%, Sfp inh -19%, rTrxR1 inhibitor 0%, PLK1 PBD inh -1% and TrxR1 substrate -10%.
COc1ccccc1CNC(=O)c1ccc(Cn2c(SCc3ccccc3)nc3cccnc32)cc1 was read as VDR inh 9%, IDH1 R132H inh 0%, rTrxR1 inhibitor 24% and TrxR1 substrate 23%.
For COc1cc(/C=C2/C(=N)N3C(c4ccccc4)=CSC3=NC2=O)ccc1OCC(=O)O the results were VDR inh -24%, IDH1 R132H inh -2%, Sfp inh 8%, rTrxR1 inhibitor -17%, PLK1 PBD inh inconclusive and TrxR1 substrate -5%.
For O=S(=O)(c1ccc2nc(-c3ccco3)c(-c3ccco3)nc2c1)N1CCOCC1 the results were VDR inh -23%, IDH1 R132H inh -2%, Sfp inh 10µM*, rTrxR1 inhibitor 4µM*, PLK1 PBD inh inconclusive, TrxR1 substrate 4%, TbPYK inh 20µM* and TbPYK orthogonal 25µM*.
For CC1(C)CC(=O)C(=Cc2cn(-c3ccccc3)nc2-c2ccccc2)C(=O)C1 the results were VDR inh inconclusive, IDH1 R132H inh -6%, rTrxR1 inhibitor inconclusive, PLK1 PBD inh 1.2µM*, TrxR1 substrate -5%, TbPYK inh 10µM* and TbPYK orthogonal inconclusive.
C=CCOc1nc2c(c(=O)n(C)c(=O)n2C)n1C was read as VDR inh 19%, IDH1 R132H inh 2%, Sfp inh -8%, rTrxR1 inhibitor -9%, PLK1 PBD inh -3% and TrxR1 substrate 1%.
Screening CC(C)Sc1nc(N2CCOCC2)c2c(c1C#N)CC(C)(C)N(C)C2 returned VDR inh inconclusive, IDH1 R132H inh 2%, Sfp inh -8%, rTrxR1 inhibitor 12%[57.1 µM], PLK1 PBD inh 2.7µM*, TrxR1 substrate -8%, TbPYK inh -11% and TbPYK orthogonal -6%.
`CC(=O)C1=C(C)NC(SCC(N)=O)=C(C#N)C1C` (stereo not drawn) gave VDR inh inconclusive, IDH1 R132H inh 9%, Sfp inh 40µM*, rTrxR1 inhibitor -31%, PLK1 PBD inh 21µM*, TrxR1 substrate -10%, TbPYK inh inconclusive and TbPYK orthogonal inconclusive.
